Results filed as inconclusive are left out. Calls of active or inactive are those of the source. Calls follow the shape of the dose curve; as a rule, active = well fitted inhibition curve with a large enough effect; inconclusive = small, poorly fitted or top-dose-only effect; inactive = flat fitted curve, though single readings scatter.

Holding throughout (assay): qHTS profiling for inhibitors of Plasmodium falciparum proliferation (AID 504749); also: nearly all actives have a fitted effect of over 60% in size
What all share (conditions): P. falciparum in erythrocytes, SYBR Green DNA, 72 h; series mostly up to 28.7 µM
For orientation: In qHTS, concentration-response curves come from the screen itself.

In one assay the test system is CP194. In a few lines:
(§1)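 In a 72 h erythrocytic culture (37 C, humidified, 5% CO2) at 2.5% hematocrit and 0.3% starting parasitemia, compounds were tested; SYBR Green I in detergent lysis buffer stained parasite DNA overnight.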

The test system of another assay is CP201. In a few lines: as §1
For another assay, the system named is CP211. An outline of the steps: as §1
Another assay deals with CP215. In a few lines:
as §1

The next assay deals with CP217. In a few lines: as §1
The subject of another assay is CP237. In a few lines:
as §1

A further assay has as its system CP238. In a few lines:
as §1

A further assay has as its system CP247. An outline of the steps: as §1
A further assay relates to CP250. In a few lines:
as §1

Another assay concerns CP252. In a few lines:
as §1

The subject of a further assay is CP256. In a few lines:
as §1

The next assay has as its system CP260. An outline of the steps:
as §1

The subject of the next assay is CP262. An outline of the steps: as §1
In the next assay the test system is CP265. In a few lines: as §1
The next assay deals with CP266. An outline of the steps: as §1
In the next assay the test system is CP268. In a few lines:
as §1

The test system of the next assay is CP269. In a few lines:
as §1

Another assay deals with CP286. An outline of the steps: as §1
For a further assay, the system named is CP291. An outline of the steps: as §1
Potency is read from the fitted curve at half-maximal effect.

Turning to `Nc1nc2c(ncn2COCCO)c(=O)[nH]1`, the Potency entry in the assay on CP194, with CP211, in the assay on CP215, with CP217, in the assay with CP237 and with CP238 was “inactive” in each case. Also, the Potency result in the assay with CP247, in the assay with CP250, with CP252, in the assay on CP256, in the assay on CP260 and with CP262 was “inactive” throughout. Further, the Potency result in the assay on CP265, in the assay on CP268, in the assay on CP269, with CP286 and in the assay on CP291 was “inactive” each time. The result in the assay with CP201 and in the assay with CP266 was inactive.

Regarding `Cc1cn[nH]c1`, the Potency result with CP194, in the assay on CP211, in the assay with CP215, in the assay with CP217, in the assay on CP237 and with CP238 was “inactive” in each case. Moreover, the Potency entry in the assay on CP247, in the assay with CP250, with CP252, in the assay on CP256, with CP260 and with CP262 was “inactive” throughout. Moreover, the Potency entry in the assay with CP265, in the assay on CP268, with CP269, with CP286 and with CP291 was “inactive” throughout. In addition, the molecule was classed as inactive with CP201 and in the assay on CP266.

Take `O=C1CCC(N2C(=O)c3ccccc3C2=O)C(=O)N1` (stereo not given): the Potency result in the assay with CP194, in the assay with CP211, with CP215, in the assay with CP217, in the assay with CP237 and in the assay on CP238 was “inactive” throughout. For the same molecule, the Potency entry with CP247, with CP250, in the assay on CP252, in the assay with CP256, in the assay with CP260 and with CP262 was “inactive” each time. In addition, the Potency result in the assay on CP265, in the assay with CP268, in the assay with CP269, in the assay with CP286 and in the assay with CP291 was “inactive” in each case. Besides, the molecule was classed as inactive in the assay with CP201 and in the assay with CP266.

With `NCCCC(N)(C(=O)O)C(F)F` (stereo not given), the Potency result in the assay with CP194, with CP211, in the assay on CP215, in the assay on CP217, in the assay with CP237 and in the assay on CP238 was “inactive” each time. Moreover, the Potency entry in the assay with CP247, in the assay on CP250, in the assay with CP252, in the assay with CP256, in the assay on CP260 and with CP262 was “inactive” each time. The Potency entry with CP265, with CP268, with CP269, with CP286 and in the assay on CP291 was “inactive” in each case. The result in the assay with CP201 and with CP266 was inactive.

As to `NCCc1ccc(O)c(O)c1`, the Potency result with CP194, in the assay with CP211, with CP215, in the assay with CP217, in the assay with CP237 and in the assay on CP238 was “inactive” each time. Besides, the Potency entry in the assay on CP247, in the assay on CP250, in the assay on CP252, in the assay on CP260, in the assay with CP262 and in the assay on CP265 was “inactive” throughout. In addition, the Potency entry with CP268, in the assay with CP269, in the assay with CP286 and with CP291 was “inactive” throughout. Further, the molecule was classed as inactive in the assay on CP201 and in the assay with CP266.

With `CCOC(=O)C1=C[C@@]2(CC)CCCN3CCc4c(n1c1ccccc41)[C@H]32`, the Potency in the assay on CP194 is 13.5 µM (active); with CP211 it was 13.5 µM (active); with CP215 it was 10.7 µM (active); with CP262 it was 12 µM (active); with CP268, 10.7 µM (active); with CP269, 10.7 µM (active). For the same molecule, the Potency with CP291 is 13.5 µM (active).

On to `OC(CN1CCC(Cc2ccc(F)cc2)CC1)c1ccc(Cl)cc1` (stereo not given), for which the molecule was called inactive in the assay on CP201 and in the assay with CP266. In addition, the Potency entry in the assay with CP211, in the assay on CP252 and in the assay with CP262 was “inactive” in each case. Besides, the results for the Potency in the assay with CP237, in the assay on CP260 and with CP286 were 2.51 µM (active), 3.16 µM (active) and 3.55 µM (active), respectively.

For `Cn1cnc([N+](=O)[O-])c1Sc1ncnc2nc[nH]c12`, the molecule was called inactive in the assay on CP201 and in the assay on CP266. Besides, the Potency result in the assay with CP211, in the assay with CP215, in the assay with CP237, in the assay with CP256, in the assay on CP260 and in the assay with CP262 was “inactive” each time. Also, the Potency result in the assay on CP268, with CP269, in the assay on CP286 and with CP291 was “inactive” throughout. The Potency with CP247 is 6.31 µM (active).

In the case of `O=C1CCc2cc(OCCCCc3nnnn3C3CCCCC3)ccc2N1`, the Potency result with CP194, in the assay on CP211, in the assay on CP215, with CP237, with CP260 and with CP268 was “inactive” throughout. Moreover, the Potency result with CP269, with CP286 and in the assay on CP291 was “inactive” throughout. The call with CP201 and with CP266 was inactive. The Potency in the assay on CP238 was 3.16 µM (active).

`O=c1n(CCCN2CCN(c3cccc(Cl)c3)CC2)nc2ccccn12`: the Potency entry in the assay with CP194, with CP211, in the assay with CP217, with CP237, with CP238 and in the assay with CP247 was “inactive” each time. Further, the Potency result with CP250, with CP252, in the assay on CP256, with CP260, in the assay on CP265 and with CP268 was “inactive” each time. The Potency entry in the assay on CP269, in the assay on CP286 and in the assay with CP291 was “inactive” in each case. Further, the molecule was called inactive with CP201 and in the assay on CP266.

For `Clc1ccc(Nc2nnc(Cc3ccncc3)c3ccccc23)cc1`, the Potency entry in the assay on CP194, in the assay on CP211, in the assay on CP215, in the assay on CP238, in the assay with CP250 and in the assay on CP252 was “inactive” throughout. Further, the Potency entry in the assay with CP256, in the assay with CP262, in the assay with CP265, with CP268, with CP269 and in the assay on CP291 was “inactive” each time. The call with CP201 and with CP266 was inactive.

As for `Cc1cc2c(C(C)C)c(O)c(O)c(C=O)c2c(O)c1-c1c(C)cc2c(C(C)C)c(O)c(O)c(C=O)c2c1O`, the Potency in the assay on CP237 is 10 µM (active); with CP247, 11.2 µM (active); in the assay on CP256 it was 11.2 µM (active); with CP265 it was 12.6 µM (active).

As to `C1COC(NC(C2CC2)C2CC2)=N1`, the molecule was classed as inactive in the assay on CP201 and with CP266. Further, the Potency entry in the assay on CP211, in the assay with CP262, in the assay with CP268, in the assay on CP269 and with CP286 was “inactive” in each case. In the assay with CP247, the Potency was 11.2 µM (active).

Turning to `CCCc1nc2c(C)cc(-c3nc4ccccc4n3C)cc2n1Cc1ccc(-c2ccccc2C(=O)O)cc1`, the molecule was classed as inactive in the assay on CP201 and in the assay on CP266. In addition, the Potency was 4.47 µM (active) in the assay with CP237, 6.31 µM (active) in the assay with CP260 and 11.2 µM (active) in the assay with CP286. Further, the Potency entry in the assay with CP250, with CP256 and with CP262 was “inactive” in each case.

Source of the values: PubChem BioAssay (NCATS).
